A number with no mark means an inactive call. The rule behind the calls is not given here.

The experiment deals with Pantothenate synthetase (Mycobacterium tuberculosis (strain ATCC 25618 / H37Rv)) (UniProt P9WIL5). Nature of the experiment: Recombinant Mtb pantothenate synthetase (PanC) inhibitors, coupled enzyme, confirmatory (AID 375).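 Note: 0% = full reaction with vehicle and 100% = no enzyme background.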 The conditions noted are these: coupled enzyme assay; at 10 µM, active compounds read high.
Chain of Pantothenate synthetase (Mycobacterium tuberculosis (strain ATCC 25618 / H37Rv)) (P9WIL5 whole entry, looked up): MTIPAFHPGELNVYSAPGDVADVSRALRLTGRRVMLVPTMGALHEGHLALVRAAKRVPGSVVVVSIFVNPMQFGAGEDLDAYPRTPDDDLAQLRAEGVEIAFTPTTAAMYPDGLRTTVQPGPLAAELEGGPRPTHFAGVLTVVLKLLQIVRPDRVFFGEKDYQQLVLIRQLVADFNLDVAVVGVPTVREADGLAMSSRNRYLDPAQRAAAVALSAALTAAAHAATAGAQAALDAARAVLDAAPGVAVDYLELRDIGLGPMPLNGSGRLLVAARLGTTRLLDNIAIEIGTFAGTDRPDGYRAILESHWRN
As for `CCCC(=O)Nc1ccccc1-c1nnn(CC(=O)Nc2ccc(OC)cc2)n1`, the inhibition is 0%.
As for `Cc1ccc(-c2cc(C(=O)NCCN3CCOCC3)no2)cc1`, the figure is 3%; as for `CCCCC(=O)Nc1ccc(NC(=O)C2CC2)nc1`, 2%; as for `COc1ccc(C(=O)NCCSc2ccccn2)cc1`, 5%.
Take `Cc1nnc(SCC(=O)NCc2ccc3c(c2)OCO3)s1`: the inhibition was 5%.
As for `CCOC(=O)CSC1=Nc2ccccc2C2=NC(CC(=O)NCc3ccc(OC)cc3)C(=O)N12` (stereo not given), the figure is 2%; as for `CN1C(=O)c2oc3ccccc3c(=O)c2C1c1ccccn1` (stereo not given), 0%; as for `CC(=O)OCC(=O)[C@H]1CC[C@H]2[C@@H]3CC=C4C[C@@H](O)CC[C@]4(C)[C@H]3CC[C@]12C`, 1%.
In the case of `COc1cc2c(cc1OC)CN(C(=O)COc1ccc(C#N)cc1)CC2` it was 0%.
With `C=CCc1ccccc1OCC(O)CNC(C)C` (stereo not given), the inhibition is 8%.
As for `Cc1ccc(S(=O)(=O)CCc2nnc(NC(=O)c3cnccn3)s2)cc1`, the figure is 8%; as for `O=C(C1CCN(S(=O)(=O)N2CCC3(CC2)OCCO3)CC1)N1CCOCC1`, 0%.
For the compound `CCOC(=O)c1ccc(NC(=O)N2CCN(Cc3cccc(F)c3)CC2)cc1`, the inhibition is 0%.
In the case of `Oc1ccc(Nc2nc(-c3ccc(O)cc3)cs2)cc1`, the inhibition was 2%.
Turning to `Cn1cccc1C1NC(=O)c2c(sc3c2CCC(C(C)(C)C)C3)N1` (stereo not given), the inhibition was 3%.
`COc1ccc(CN(Cc2cc3cc4c(cc3[nH]c2=O)OCO4)C(=O)NC2CCCCC2)cc1`: the inhibition is 3%.
In the case of `N#Cc1nc(-c2cccs2)oc1NCCc1ccccc1`, the inhibition was 0%.
In the case of `COc1ccc(C2(C(=O)N3CCCC3)CCOCC2)cc1OC`, the inhibition is 6%.
As for `CCn1cc(SCC(=O)NCC2CCCO2)c2ccccc21` (stereo not given), the inhibition is 0%.
`COc1ccc2c(c1)C(=O)N(c1ccccc1OC)C(=O)C2`: the inhibition was 0%.
As for `COCCc1ccc(OCC(O)CNC(C)C)cc1` (stereo not given), the inhibition is 6%.
In the case of `Cc1cc(=O)[nH]c2c1cnn2Cc1ccccc1`, the inhibition was 1%.
As for `Cc1ccc(NC(=O)CSc2nnc(Cc3cccn3C)n2-c2ccc(F)cc2)cc1`, the inhibition was 6%.
Regarding `COc1cc2[nH]c(=O)n(CCCCCC(=O)NCCCN3CCCC3=O)c(=O)c2cc1OC`, the inhibition was 0%.
As for `Cn1c(=O)oc2cc(S(=O)(=O)NC3CCN(Cc4ccccc4)CC3)ccc21`, the figure is 0%.
Regarding `CCN(CC(=O)Nc1c(C(=O)OC)[nH]c2ccccc12)c1ccc2c(c1)OCO2`, the inhibition was 5%.
As for `CCNC(=O)N(C)c1nncnc1C(=O)NC`, the figure is 0%; as for `COC(=O)c1oc2ccc(Br)cc2c1NC(=O)CN1CCN(C)CC1`, 5%.
Take `O=C1C2C3C=CC(C3=C3CCCCC3)C2C(=O)N1c1ccccc1` (stereo not given): the inhibition was 0%.
As for `CS(=O)(=O)N(CC(=O)O)c1cccc(Cl)c1`, the figure is 3%.
`O=C(c1ccc2c(c1)[nH]c(=S)n1c3ccccc3nc21)N1CCN(c2ncccn2)CC1`: the inhibition was 8%.
As for `C=CCc1ccccc1OCC(O)CN1CCN(Cc2ccc3c(c2)OCO3)CC1` (stereo not given), the figure is 5%; as for `O=C(c1cnn2c(C(F)F)cc(C3CC3)nc12)N1CCOCC1`, 1%.
In the case of `CCOc1cc(C2Nc3ccccc3C(=O)N2c2ccccc2OC)ccc1O` (stereo not given), the inhibition is 0%.
With `N#Cc1cc2ccc(N3CCOCC3)cc2cc1C#N`, the inhibition was 0%.
In the case of `Cc1ccc(S(=O)(=O)NCC(=O)N(CC(=O)NC2CCCCC2)Cc2ccco2)cc1`, the inhibition is 11%.
As for `CN(C)c1ccc(CNCCC2(O)CCOC(C)(C)C2)cc1` (stereo not given), the inhibition is 2%.
As for `O=C(OCc1nnc(-c2ccccc2)o1)C1=COCCO1`, the figure is 0%.
As for `Nc1nnn(Cc2ccccc2)n1`, the figure is 0%.
Regarding `CC1CCN(Cc2ccc(NC(=O)C3CCN(c4nnc(-n5cccc5)s4)CC3)cc2)CC1`, the inhibition is 0%.
